PubChem BioAssay (EPA / NIEHS)
Results filed as inconclusive are left out. The source made the active and inactive calls. The calls were made as follows, unless noted: active = hit-call score of the fitted dose curve at least 0.9, where 1 is the maximum; inconclusive = response in the unintended direction; inactive = score below 0.9.

Key:
[1] = TOX21_p53_BLA_p2_viability: Viability Assessment in the Tox21 HCT-116 p53 Agonism Beta-lactamase Assay, Phase 2 (AID 2283591);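 also: compound exposure lasted 16 h at 37 °C; actives lower the ATP signal meaning cytotoxicity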
Summary of the method: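 Cytotoxicity readout: CellTiter-Glo ATP luminescence, 30 min at room temperature, after the beta-lactamase read. Cells were HCT116 exposed 16 h at 37C to compounds pin-transferred at 217-fold dilution from DMSO stocks.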

[2] = target: Cellular tumor antigen p53 (Homo sapiens) (UniProt P04637); experiment: TOX21_p53_BLA_p2_ratio: Tox21 HCT-116 p53 Agonism Beta-lactamase Assay, Ratio, Phase 2 (AID 2283592)
Summary of the method: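 Cleaved-to-uncleaved substrate ratio (460 vs 530 nm) measured in HCT116 cells with an inducible beta-lactamase reporter linked to p53 activity. Compounds incubated 16 h at 37C before 2 h room-temperature CCF4-AM loading.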

[3] = TOX21_p53_BLA_p5_viability: Viability Assessment in the Tox21 HCT-116 p53 Agonism Beta-lactamase Assay, Phase 5 (AID 2283600)
Summary of the method: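 Viability is taken from cellular ATP content, measured by luciferase luminescence in the same wells after the beta-lactamase ratio read. Cells are seeded at 4000 per well and exposed to DMSO-dissolved compounds, diluted 217-fold, for 16 h.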

[4] = target: Cellular tumor antigen p53 (Homo sapiens) (UniProt P04637); experiment: TOX21_p53_BLA_p4_ratio: Tox21 HCT-116 p53 Agonism Beta-lactamase Assay, Ratio, Phase 4 (AID 2283601)
Summary of the method: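 Signal is the blue/green (460nm/530nm) ratio of cleaved versus uncleaved CCF4-AM substrate, read after 2 h substrate loading. Cells were HCT116 carrying the p53-responsive beta-lactamase reporter, dosed 16 h at 37C, 5% CO2; CellTiter-Glo measured in parallel.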

[5] = target: Cellular tumor antigen p53 (Homo sapiens) (UniProt P04637); experiment: TOX21_p53_BLA_p5_ratio: Tox21 HCT-116 p53 Agonism Beta-lactamase Assay, Ratio, Phase 5 (AID 2283599)
Summary of the method: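 Beta-lactamase reporter ratio (blue 460 nm over green 530 nm, 405 nm excitation) after 2 h CCF4-AM loading, in HCT-116 cells exposed 16 h at 37 C to compounds pinned at 217-fold dilution. Increases relative to DMSO baseline scored.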

[6] = CCTE_Harrill_HTTr_Viability_MCF7: CCTE's 6-hour Cell Viability Assessment for the High-Throughput Transcriptomics (HTTr) Platform, in MCF-7 cells cultured in DMEM + 10% fetal bovine serum, Harrill Lab (AID 2284010; active = hit-call score of the fitted dose curve at least 0.9, where 1 is the maximum; inactive = score below 0.9)
Summary of the method: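 Read-out is propidium iodide gain of signal by high-content imaging, reflecting membrane integrity loss. Measurements are taken 6 h after dosing, eight concentrations per chemical, with DMSO serving as baseline for bidirectional curve fitting.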

[7] = CCTE_Harrill_HTTr_Apoptosis_MCF7: CCTE's 6-hour Apoptosis Assessment for the High-Throughput Transcriptomics (HTTr) Platform, in MCF-7 cells cultured in DMEM + 10% fetal bovine serum, Harrill Lab (AID 2284011; active = hit-call score of the fitted dose curve at least 0.9, where 1 is the maximum; inactive = score below 0.9)
Summary of the method: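 Cells are dosed with test chemicals at eight concentrations and imaged 6 hours later for caspase-3/7 activity using a green fluorogenic detection reagent. Activity is fitted in both directions against DMSO controls.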

[8] = TOX21_p53_BLA_p3_viability: Viability Assessment in the Tox21 HCT-116 p53 Agonism Beta-lactamase Assay, Phase 3 (AID 2283593)
Summary of the method: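 Cellular ATP was quantified by CellTiter-Glo luminescence, read after 30 min at room temperature. Beforehand, HCT116 cells (4000/well) received compound 5 h post-seeding, 217-fold diluted from DMSO, then incubated 16 h at 37C.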

[9] = target: Cellular tumor antigen p53 (Homo sapiens) (UniProt P04637); experiment: TOX21_p53_BLA_p3_ratio: Tox21 HCT-116 p53 Agonism Beta-lactamase Assay, Ratio, Phase 3 (AID 2283596)
Summary of the method: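 Cells were seeded at 4000/well, rested 5 h at 37C, then dosed with DMSO compound solutions (217-fold dilution) for 16 h. CCF4-AM substrate was loaded for 2 h at room temperature, and the 460/530 nm emission ratio was fitted for gain of signal versus DMSO.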

[10] = target: Thyroid hormone receptor alpha (Rattus norvegicus) + Thyroid hormone receptor beta (Rattus norvegicus) (UniProt P18113+P63059); experiment: TOX21_TR_LUC_GH3_Agonist_Followup: Tox21 GH3 Thyroid Hormone Receptor Agonism Luciferase Follow-Up Assay (AID 2283939)
Summary of the method: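 Agonist-mode confirmatory run: 15 concentrations (5 nM to 92 uM final) on GH3 rat pituitary cells, 24 h at 37C/5% CO2, T3 as positive control. Luminescence read with ONE-Glo after 30 min.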

THRA (gene 7067) = THRA (gene 7067) (UniProt P10827); experiment: TOX21_TRA_COA_Agonist_Followup_ratio: Tox21 Thyroid Hormone Receptor alpha Agonism through Coactivator Recruitment Follow-Up Assay, Ratio (AID 2283948; active = hit-call score of the fitted dose curve at least 0.9, where 1 is the maximum; inactive = score below 0.9)
Summary of the method: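 First, compound was incubated with 2.5 nM GST-TRα LBD in 0.10% BSA. Next, 200 nM fluorescein-SRC-2 and 2 nM Tb-anti-GST antibody were added. Finally, the 520:495 nm ratio was normalized to DMSO and T3 controls.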

THRB (gene 7068) [11] = target: THRB (gene 7068) (UniProt P10828); experiment: TOX21_TRB_BLA_Agonist_Followup_ratio: Tox21 Thyroid Hormone Receptor beta Agonism Beta-lactamase (BLA) Follow-Up Assay, Ratio (AID 2283954)
Summary of the method: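 Agonist mode: compounds (11-point, triplicate) incubated 18 h with HEK293T cells carrying GAL4-DBD/human TRβ-LBD and UAS-β-lactamase. Blue/green (460/530 nm) FRET ratio read after 2 h CCF4-AM loading; CellTiter-Glo viability run in the same plates.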

THRB (gene 7068) [12] = target: THRB (gene 7068) (UniProt P10828); experiment: TOX21_TRB_COA_Agonist_Followup_ratio: Tox21 Thyroid Hormone Receptor beta Agonism through Coactivator Recruitment Follow-Up Assay, Ratio (AID 2283963; active = hit-call score of the fitted dose curve at least 0.9, where 1 is the maximum; inactive = score below 0.9)
Summary of the method: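 Agonism is measured as coactivator recruitment in a purified-protein TR-FRET format, using GST-TRβ LBD at 5.0 nM, fluorescein-SRC-2 peptide at 200 nM and Tb-labeled anti-GST antibody at 2 nM. Values are 520:495 nm ratios relative to DMSO (0%) and T3 (100%).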

[13] = target: Retinoic acid receptor RXR-alpha (Homo sapiens) (UniProt P19793); experiment: TOX21_TR_RXR_BLA_Agonist_Followup_ratio: Tox21 Thyroid Hormone Receptor beta Retinoid X Receptor alpha (RXRa) Agonism Beta-lactamase (BLA) Follow-Up Assay, Ratio (AID 2283968)
Summary of the method: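 Cells were first allowed to attach for 5 h, after which compounds in DMSO were pinned at 11 concentrations and incubated 16 h at 37C. LiveBLAzer CCF4-AM substrate was then added for 2 h at room temperature before reading 460 and 530 nm fluorescence.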

[14] = TOX21_TR_RXR_BLA_Agonist_Followup_viability: Viability Assessment in the Tox21 Thyroid Hormone Receptor beta Retinoid X Receptor alpha (RXRa) Agonism Beta-lactamase (BLA) Follow-Up Assay (AID 2283970)
Summary of the method: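 Viability counter-screen run alongside the RXRa bla follow-up: HEK293T reporter cells were treated for 16h at 37C in stripped-serum medium, then ATP was quantified by luciferase-coupled CellTiter-Glo. Decreased signal relative to DMSO marked cytotoxicity.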

[15] = TOX21_p53_BLA_p4_viability: Viability Assessment in the Tox21 HCT-116 p53 Agonism Beta-lactamase Assay, Phase 4 (AID 2283597);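 also: hits lower the luminescence signal meaning cytotoxicity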
Summary of the method: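 Viability is taken as cellular ATP: after 16 h compound exposure of HCT116 cells and a 2 h room-temperature CCF4-AM substrate step, CellTiter-Glo reagent is added and luminescence is measured 30 min later.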

Measured: AC50

Cellular tumor antigen p53 (Homo sapiens), sequence (P04637 whole entry, looked up): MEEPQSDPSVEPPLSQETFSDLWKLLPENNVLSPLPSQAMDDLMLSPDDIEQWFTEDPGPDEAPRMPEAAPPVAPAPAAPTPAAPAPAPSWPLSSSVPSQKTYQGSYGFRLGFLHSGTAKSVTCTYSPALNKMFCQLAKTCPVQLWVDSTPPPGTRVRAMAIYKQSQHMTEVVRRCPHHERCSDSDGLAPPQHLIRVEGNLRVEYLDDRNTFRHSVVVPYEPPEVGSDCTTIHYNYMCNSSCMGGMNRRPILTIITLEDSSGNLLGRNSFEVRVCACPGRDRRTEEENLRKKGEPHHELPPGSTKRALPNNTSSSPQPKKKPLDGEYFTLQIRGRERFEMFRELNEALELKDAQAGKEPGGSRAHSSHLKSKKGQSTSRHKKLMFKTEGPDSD
THRB (gene 7068), sequence (P10828 whole entry, looked up, the tested form may be a part): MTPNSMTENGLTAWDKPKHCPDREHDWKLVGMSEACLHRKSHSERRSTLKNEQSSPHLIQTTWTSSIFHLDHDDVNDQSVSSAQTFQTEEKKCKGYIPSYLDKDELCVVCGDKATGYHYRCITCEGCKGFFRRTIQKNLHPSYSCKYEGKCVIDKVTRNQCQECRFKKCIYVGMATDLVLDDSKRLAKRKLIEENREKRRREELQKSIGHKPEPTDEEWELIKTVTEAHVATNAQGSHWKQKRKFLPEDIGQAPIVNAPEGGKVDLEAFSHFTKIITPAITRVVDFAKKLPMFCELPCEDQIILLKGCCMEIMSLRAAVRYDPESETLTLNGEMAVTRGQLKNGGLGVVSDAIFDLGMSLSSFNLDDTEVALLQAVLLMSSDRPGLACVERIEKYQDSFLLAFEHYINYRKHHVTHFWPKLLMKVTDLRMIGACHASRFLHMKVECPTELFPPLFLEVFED
THRA (gene 7067), sequence (P10827 whole entry, looked up, the tested form may be a part): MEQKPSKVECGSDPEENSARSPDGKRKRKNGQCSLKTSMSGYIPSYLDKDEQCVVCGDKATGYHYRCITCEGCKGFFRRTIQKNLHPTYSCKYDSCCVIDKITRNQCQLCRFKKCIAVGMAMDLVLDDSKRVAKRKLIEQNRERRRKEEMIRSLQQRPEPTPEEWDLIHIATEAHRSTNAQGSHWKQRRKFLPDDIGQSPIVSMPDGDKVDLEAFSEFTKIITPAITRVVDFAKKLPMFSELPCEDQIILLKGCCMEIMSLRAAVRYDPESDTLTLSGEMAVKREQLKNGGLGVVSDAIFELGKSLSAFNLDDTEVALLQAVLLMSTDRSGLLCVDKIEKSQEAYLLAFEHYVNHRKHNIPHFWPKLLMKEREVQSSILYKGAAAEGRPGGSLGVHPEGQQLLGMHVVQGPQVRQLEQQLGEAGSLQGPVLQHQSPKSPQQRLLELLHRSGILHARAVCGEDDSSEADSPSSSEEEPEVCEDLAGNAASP
Retinoic acid receptor RXR-alpha (Homo sapiens), sequence (P19793 whole entry, looked up): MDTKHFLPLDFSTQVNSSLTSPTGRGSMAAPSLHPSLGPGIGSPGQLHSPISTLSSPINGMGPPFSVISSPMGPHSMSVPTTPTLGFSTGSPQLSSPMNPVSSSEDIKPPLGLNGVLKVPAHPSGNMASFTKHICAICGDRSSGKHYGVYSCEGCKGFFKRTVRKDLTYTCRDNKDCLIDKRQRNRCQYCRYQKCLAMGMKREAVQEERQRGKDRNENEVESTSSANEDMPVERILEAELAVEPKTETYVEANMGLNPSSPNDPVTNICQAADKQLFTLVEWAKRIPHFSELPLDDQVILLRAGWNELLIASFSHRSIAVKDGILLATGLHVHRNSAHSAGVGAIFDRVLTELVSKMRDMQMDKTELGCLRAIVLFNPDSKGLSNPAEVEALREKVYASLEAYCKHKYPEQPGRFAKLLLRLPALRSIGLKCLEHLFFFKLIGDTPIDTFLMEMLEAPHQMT
Thyroid hormone receptor alpha (Rattus norvegicus) + Thyroid hormone receptor beta (Rattus norvegicus), sequence (P63059 whole entry, looked up): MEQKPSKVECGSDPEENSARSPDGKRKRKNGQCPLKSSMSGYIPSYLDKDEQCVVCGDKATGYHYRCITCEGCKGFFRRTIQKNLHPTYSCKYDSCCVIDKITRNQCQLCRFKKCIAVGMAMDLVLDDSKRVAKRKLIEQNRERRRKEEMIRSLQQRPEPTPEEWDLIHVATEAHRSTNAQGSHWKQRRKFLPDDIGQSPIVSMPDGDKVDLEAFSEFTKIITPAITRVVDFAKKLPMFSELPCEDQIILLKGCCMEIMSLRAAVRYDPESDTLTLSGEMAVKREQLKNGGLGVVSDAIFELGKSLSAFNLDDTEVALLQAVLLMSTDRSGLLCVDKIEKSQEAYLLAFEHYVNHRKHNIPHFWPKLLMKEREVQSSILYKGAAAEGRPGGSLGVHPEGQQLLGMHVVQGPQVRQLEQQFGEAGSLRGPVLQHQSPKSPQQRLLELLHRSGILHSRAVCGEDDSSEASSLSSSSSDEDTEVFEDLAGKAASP
Thyroid hormone receptor alpha (Rattus norvegicus) + Thyroid hormone receptor beta (Rattus norvegicus), sequence (P18113 whole entry, looked up): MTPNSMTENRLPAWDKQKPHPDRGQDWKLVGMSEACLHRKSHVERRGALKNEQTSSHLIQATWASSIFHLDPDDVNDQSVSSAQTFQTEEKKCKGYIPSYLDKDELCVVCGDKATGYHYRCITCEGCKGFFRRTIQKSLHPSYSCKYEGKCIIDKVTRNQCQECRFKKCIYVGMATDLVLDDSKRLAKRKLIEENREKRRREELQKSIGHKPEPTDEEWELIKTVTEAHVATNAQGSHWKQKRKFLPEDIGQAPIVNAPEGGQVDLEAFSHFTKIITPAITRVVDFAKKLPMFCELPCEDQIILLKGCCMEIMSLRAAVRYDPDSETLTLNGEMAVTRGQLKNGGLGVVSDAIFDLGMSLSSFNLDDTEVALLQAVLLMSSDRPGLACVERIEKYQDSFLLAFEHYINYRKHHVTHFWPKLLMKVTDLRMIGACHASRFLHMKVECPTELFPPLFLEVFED

CCCCNCC(O)c1ccc(O)cc1 (stereo not drawn)
inactive: [1] | [2] | [3] | [4]

OCCSSCCO
inactive: [1] | [2] | [5] | [4] | [6] | [7]

Clc1ccc(C2(Cn3cncn3)OCCO2)c(Cl)c1
inactive: [1] | [2] | [5] | [3] | [4]

COc1ccc(OC)c([C@@H](O)[C@H](C)N)c1
inactive: [1] | [8] | [9] | [3] | [4] | THRA (gene 7067) | THRB (gene 7068) [11] | THRB (gene 7068) [12] | [13] | [14]
active: [10] 14.9 µM

CCC[CH2][Sn]([CH2]CCC)([O]C(C)=O)[O]C(C)=O
inactive: [1] | [15] | [5] | [3] | [4]
active: [8] 17.7 µM | [9] 32.2 µM

C=C1CC[C@@]2(O)[C@H]3Cc4ccc(O)c5c4[C@@]2(CCN3CC2CC2)[C@H]1O5
inactive: [1] | [8] | [9] | [4]

O=[Se]=O
active: [1] 16.1 µM | [8] 7.66 µM | [9] 0.777 µM | [15] 21 µM | [4] 4.23 µM
inactive: [5]
